Compound activity as filed in PubChem BioAssay.
RORgamma inh – ROR gamma (mouse) transcription inhibition; P51450; Drosophila S2 Gal4-RORgamma UAS-luciferase reporter, 20 h; Potency, µM (titrated, usually from 53.6 µM), usual class: inhibitors; 5.4% of 310,000 active; also: nearly all actives have a fitted effect of over 60% in size
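ROR gamma transcriptional activity was tracked as Gal4-UAS luciferase output in stably transfected Drosophila Schneider cells, with compound added 1 hr before 700 uM copper sulfate induction and a 20 hr ambient-temperature incubation.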
B2AR arrestin – agonists driving beta-arrestin recruitment to human beta2-adrenergic receptor | P07550 | beta-arrestin recruitment to beta2AR, cell-based reporter | Potency, µM (series often up to 46.1 µM), usual class: activators | 0.02% of 330,000 active; also: nearly all actives have a fitted effect of over 65% in size
Target sequence (P07550 whole entry, looked up): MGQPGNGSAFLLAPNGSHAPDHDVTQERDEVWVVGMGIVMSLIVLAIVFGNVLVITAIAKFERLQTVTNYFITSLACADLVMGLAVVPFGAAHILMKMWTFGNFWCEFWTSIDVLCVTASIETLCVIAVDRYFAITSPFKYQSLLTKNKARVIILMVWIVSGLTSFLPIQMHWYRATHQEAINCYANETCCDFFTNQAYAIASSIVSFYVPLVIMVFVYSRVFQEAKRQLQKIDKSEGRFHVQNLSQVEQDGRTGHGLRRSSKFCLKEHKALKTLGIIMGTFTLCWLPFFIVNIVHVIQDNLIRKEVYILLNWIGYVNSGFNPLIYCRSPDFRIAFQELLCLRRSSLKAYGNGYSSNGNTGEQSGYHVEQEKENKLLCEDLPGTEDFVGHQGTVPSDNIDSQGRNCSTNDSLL
ELG1 repair inh – ELG1-dependent DNA repair inhibition. HEK293T ELG1-luciferase reporter, luminescence, 16 h; DNA damage induced by 5-fluorouridine. Potency, µM (doses to about 46.1 µM), usual class: inhibitors. 2.3% of 330,000 active. AID 504467; also: nearly all actives have a fitted effect of over 55% in size
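In this reporter screen, reduction of luminescence relative to DMSO vehicle indicated activity. Compounds and 5-fluorouridine were added together to 2,000 cells per well, incubated for 16 hr at 37 °C, then developed with ONE-Glo.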
TSHR antagonist – antagonists of human thyroid stimulating hormone receptor; activity change, negative = inhibition, % at 11.5 µM; P16473; 0.2% of 330,000 active; TSHR-expressing cells, TSH-stimulated cAMP HTRF, 2 h; active compounds read low;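 active = activity change below a set negative limit, meaning inhibition stronger than a set level, cut at about -70% in these data; inconclusive = activity change between two set negative limits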
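Freshly harvested TSHR cells receive pin-tooled compound, then EC80 TSH at 4nM final. After 2 hours at 37 deg C, antibody in lysis buffer and cAMP-d2 are added; 30 minutes at ambient temperature precede the HTRF read.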
VP16 counter – inhibits Gal4-VP16 luciferase reporter, ROR gamma counter-screen; Drosophila S2 Gal4-VP16 UAS-luciferase, luminescence, 20 h; Potency, µM (titrated, usually from 53.6 µM), hits mostly inhibitors; 3.5% of 310,000 active; AID 2546;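 also: Gal4-VP16 expression switched on by copper sulfate through the metallothionein promoter; nearly all actives have a fitted effect of over 50% in size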
ELG1 FLuc counter – luciferase inhibition in cell-free luciferin readout for ELG1 hits | shares compounds with ELG1 repair inh | cell-free firefly luciferase luminescence counter-screen, ViewLux | Potency, µM (doses to about 46.1 µM), hits mostly inhibitors | 3% of 350 active
ELG1-Luc inh – human ELG1 repair inhibition, luciferase-tagged ELG1 confirmation. shares compounds with ELG1 repair inh. 68% of 670 active. Potency, µM (titrated, usually from 46.1 µM), usual class: inhibitors. HEK293T ELG1-luciferase levels, luminescence; cells co-treated with 5-fluorouridine; also: nearly all actives have a fitted effect of over 55% in size
ELG1-Luc MMS – inhibits ELG1-dependent repair under MMS stimulation in HEK293T cells | shares compounds with ELG1 repair inh | HEK293T luciferase-tagged ELG1 level, MMS stimulated | Potency, µM (highest dose often 46.1 µM), usual class: inhibitors | 53% of 670 active; also: nearly all actives have a fitted effect of over 60% in size
ELG1 5-FU – confirmation of ELG1 repair inhibitors: viability with 5FU; shares compounds with ELG1 repair inh; cell viability with 5-FU, ELG1-dependent repair; Potency, µM (top dose mostly 46.1 µM), most hits filed as cytotoxic; 670 tested, under 10 active;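 also: ELG1-luc HEK293T cells cotreated with 5-fluorouridine at 10 µM final; viability measured 16 h after compound addition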
ELG1 MMS viab – confirmation of ELG1 repair inhibitors: viability with MMS; shares compounds with ELG1 repair inh; Cell viability with MMS, ELG1-dependent DNA repair; Potency, µM (doses to about 46.1 µM), usual class: cytotoxic; 33% of 670 active; AID 624251;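 also: ELG1-luc HEK293T cells co-treated with 10 µM MMS; viability read 16 h after compound addition; nearly all actives have a fitted effect of over 60% in size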
Cell viab unstim – counter-screen for ELG1 repair inhibitors: unstimulated cell viability; shares compounds with ELG1 repair inh; cell viability counter-screen, unstimulated, luminescence; Potency, µM (top dose mostly 45.9 µM), hits mostly cytotoxic; 8% of 900 active; AID 624252;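 also: compound exposure lasted 16 hours before reading; nearly all actives have a fitted effect of over 55% in size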
FLuc enzyme – firefly luciferase inhibition counter-screen; shares compounds with ELG1 repair inh; purified firefly luciferase, luminescence counter-screen; Potency, µM (series often up to 57.5 µM), actives largely listed as inhibitors; 10% of 350 active
Large screens that a line does not name were inactive (follow-up assays come after a bar, where shown). Rows were chosen to be rich in hits. Some 7.5% of all compounds tested hit in one or more screens of this group. Unless noted, calls follow the shape of the dose curve; as a rule, active = well fitted curve in the direction sought with a large enough effect; inconclusive = small, poorly fitted or top-dose-only effect, or another doubt; inactive = no such curve, though single readings can be large; an effect the other way counts as inactive or inconclusive.

C/C(=N\NC(=O)c1cc(-c2cccc(OC(C)C)c2)nc2ccccc12)c1cccnc1	VP16 counter inconclusive
C=CCNC(=O)c1cc([N+](=O)[O-])cc2c(=O)[nH]c(Nc3ccc(Cl)c(Cl)c3)nc12	none (no result: B2AR arrestin, ELG1 repair inh, TSHR antagonist)
O=C(c1nc2nc(-c3ccccc3)cc(C(F)(F)F)n2n1)N1CCCCC1	ELG1 repair inh 3.26µM | ELG1-Luc inh inactive | ELG1-Luc MMS inactive | ELG1 5-FU inactive | ELG1 MMS viab inactive | Cell viab unstim inactive
COc1cc(-c2cc(C(F)(F)F)n3ncc(C(=O)O)c3n2)cc(OC)c1OC	ELG1 repair inh 4.1µM | ELG1-Luc inh 7.1µM | ELG1-Luc MMS inactive | ELG1 5-FU inconclusive | ELG1 MMS viab inconclusive | Cell viab unstim inactive
Cn1cnc(Sc2ncnc3nc[nH]c23)c1[N+](=O)[O-]	ELG1 repair inh inconclusive | ELG1 FLuc counter inactive | ELG1-Luc inh inconclusive | ELG1-Luc MMS inconclusive | ELG1 5-FU inactive | ELG1 MMS viab inactive | Cell viab unstim 15.8µM | FLuc enzyme inactive
N#Cc1ccc(CN2CCC3(CCNCC3)CC2)cc1	none (no result: B2AR arrestin, ELG1 repair inh, TSHR antagonist)
Cn1cnc2c(F)c(Nc3ccc(Br)cc3Cl)c(C(=O)NOCCO)cc21	none (no result: RORgamma inh, B2AR arrestin, ELG1 repair inh, TSHR antagonist, VP16 counter) | Cell viab unstim inactive
CC1(C)Cc2c(c(N3CCOCC3)nc3sc4c(NCc5ccco5)nnnc4c23)CS1	ELG1 repair inh 4.1µM | ELG1 FLuc counter inactive | ELG1-Luc inh 4.5µM | ELG1-Luc MMS inactive | ELG1 5-FU inconclusive | ELG1 MMS viab inconclusive | Cell viab unstim inactive | FLuc enzyme inactive
Cc1ccc(S(=O)(=O)NCC(=O)OCC(=O)N2CC(C)OC(C)C2)cc1 (stereo not given)	none (no result: RORgamma inh, VP16 counter)
COc1ccc([C@H]2Cc3cc(O)cc(O)c3C(=O)O2)cc1O	ELG1 repair inh inconclusive (no result: RORgamma inh, VP16 counter) | Cell viab unstim inactive
CC(=O)OC[C@@H]1O[C@@H](O/N=C2/C[C@@H](O)[C@@H](O)[C@@H]3[C@@H]4C(=O)N(C5CCCCC5)C(=O)[C@H]4CC[C@@H]23)[C@H](OC(C)=O)[C@H](OC(C)=O)[C@@H]1OC(C)=O	none (no result: B2AR arrestin, ELG1 repair inh, TSHR antagonist)
CCOC(=O)/C(C#N)=C/c1cn(CCOc2ccccc2)c2ccccc12	ELG1 repair inh inconclusive
O=C(CCN1C(=O)NC2(CCCC2)C1=O)Nc1ccc(-c2nc3ccccc3s2)cc1	ELG1 repair inh inconclusive (no result: RORgamma inh, VP16 counter) | ELG1 FLuc counter inactive | Cell viab unstim inconclusive | FLuc enzyme 3.7µM
Cc1ccc(C2CC(C(F)(F)F)n3ncc(C(=O)NCc4ccco4)c3N2)cc1 (stereo not given)	none | ELG1 FLuc counter inactive | ELG1-Luc inh 28µM | ELG1-Luc MMS inactive | ELG1 5-FU inconclusive | ELG1 MMS viab inactive | Cell viab unstim inactive | FLuc enzyme inactive
